Measured values published in PubChem BioAssay (EPA / NIEHS).
Results filed as inconclusive are left out. The source made the active and inactive calls. The calls were made as follows, unless noted: active = hit-call score of the fitted dose curve at least 0.9, where 1 is the maximum; inconclusive = response in the unintended direction; inactive = score below 0.9.

How the values were obtained:
[1] = molecular target: human Peroxisome Proliferator-activated Receptor alpha (PPARa), PPARA (gene 5465) (UniProt Q07869); experiment: ATG_PPARa_TRANS: Attagene TRANS-FACTORIAL HepG2 Assay for human Peroxisome Proliferator-activated Receptor alpha (PPARa) (AID 2283001);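 as to AC50: potency for gain of reporter signal over DMSO so agonist or activator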
In short: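 HepG2, transient MRTU transfection, 24 h treatment. RT-PCR → FAM labelling → capillary electrophoresis. Fit vs DMSO, positive direction.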

[2] = molecular target: human Peroxisome Proliferator-activated Receptor delta (PPARd), PPARD (gene 5467) (UniProt Q03181); experiment: ATG_PPARd_TRANS: Attagene TRANS-FACTORIAL HepG2 Assay for human Peroxisome Proliferator-activated Receptor delta (PPARd) (AID 2283002)
In short: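 Fluorescence from capillary electrophoresis of labelled RT-PCR reporter fragments gives the signal; DMSO sets baseline. Cells: HepG2 transiently carrying GAL4-UAS reporter units plus chimeric nuclear receptor-Gal4 proteins, exposed to chemicals for 24 h.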

[3] = molecular target: Peroxisome proliferator-activated receptor gamma (Homo sapiens) (UniProt P37231); experiment: ATG_PPARg_TRANS: Attagene TRANS-FACTORIAL HepG2 Assay for human Peroxisome Proliferator-activated Receptor-gamma (PPARg) (AID 2283007)
In short: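 Multiplexed reporter transcription units in HepG2, 24 h dosing, reporter transcripts quantified by fluorescent RT-PCR and capillary electrophoresis. Increase over DMSO scored.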

[4] = molecular target: Nuclear receptor subfamily 1 group I member 2 (Homo sapiens) (UniProt O75469); experiment: ATG_PXR_TRANS: Attagene TRANS-FACTORIAL HepG2 Assay for human Pregnane X Receptor (PXR) (AID 2283008)
In short: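 HepG2 transfected (FuGene 6) with GAL4-UAS reporter units + PXR-Gal4 chimera; dosed 24 h. Total RNA → oligo(dT) RT → PCR → 6-FAM primer extension → HpaI cut → CE. Gain-of-signal vs DMSO.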

[5] = molecular target: Retinoic acid receptor RXR-alpha (Homo sapiens) (UniProt P19793); experiment: ATG_RXRa_TRANS: Attagene TRANS-FACTORIAL HepG2 Assay for human Retinoid X Receptor alpha (RXRa) (AID 2283012)
In short: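 TRANS format reporting activity of exogenous RXRa-Gal4 chimera in transiently transfected HepG2, 24 h exposure. Reporter transcripts quantified by RT-PCR with capillary electrophoresis, with gain of signal scored relative to DMSO.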

[6] = molecular target: human Retinoid X Receptor beta (RXRb), RXRB (gene 6257) (UniProt P28702); experiment: ATG_RXRb_TRANS: Attagene TRANS-FACTORIAL HepG2 Assay for human Retinoid X Receptor beta (RXRb) (AID 2283013)
In short: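 Readout is reporter transcript induction after 24 h dosing. It is measured by RT-PCR of total RNA followed by fluorescent capillary electrophoresis. HepG2 liver cells carry transfected multiple reporter units driven by an exogenous RXRb-Gal4 fusion; activity is relative to DMSO.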

[7] = molecular target: Retinoic acid receptor alpha (Homo sapiens) (UniProt P10276); experiment: ATG_RARa_TRANS: Attagene TRANS-FACTORIAL HepG2 Assay for human Retinoic Acid Receptor alpha (RARa) (AID 2283005)
In short: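 HepG2 transiently transfected with multiplex GAL4-UAS reporter units including a human RARa–GAL4 chimera; 24 h compound exposure. Reporter mRNA quantified by RT-PCR, 6-FAM labeling and capillary electrophoresis; gain of signal versus DMSO.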

[8] = molecular target: human Thyroid Receptor alpha (THRa1), THRA (gene 7067) (UniProt P10827); experiment: ATG_THRa1_TRANS: Attagene TRANS-FACTORIAL HepG2 Assay for human Thyroid Receptor alpha (THRa1) (AID 2283014)
In short: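 First, HepG2 cells receive multiple GAL4-UAS reporter units and the chimeric receptor. They are then dosed for 24 h, after which RNA is reverse-transcribed, amplified, labelled, HpaI-cut and sized by capillary electrophoresis; gain relative to DMSO is scored.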

[9] = read-out: Intercellular Adhesion Molecule 1 (ICAM1), ICAM1 (gene 3383); experiment: BSK_3C_ICAM1: BioMAP Diversity Plus: 3C Assay for Intercellular Adhesion Molecule 1 (ICAM1) Biomarker Activity (AID 2283003; active = hit-call score of the fitted dose curve at least 0.9, where 1 is the maximum; inactive = score below 0.9); conditions: primary human endothelial cells (HUVEC); actives raise or lower the signal
In short: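 ELISA readout of ICAM1 in human umbilical vein endothelial cells in the 3C system, taken 24 h post-dose. Gain or loss of signal versus DMSO was fitted in both directions, with SRB total-protein staining run in parallel.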

[10] = molecular target: human Retinoic Acid Receptor beta (RARb), RARB (gene 5915) (UniProt P10826); experiment: ATG_RARb_TRANS: Attagene TRANS-FACTORIAL HepG2 Assay for human Retinoic Acid Receptor beta (AID 2283004)
In short: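 HepG2, transient MRTU transfection, NR–Gal4 chimera, 24 h treatment; RT-PCR plus CE fluorescence detection of reporter mRNA; gain of signal vs DMSO.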

[11] = BSK_3C_Proliferation: Cell Proliferation Assessment in the BioMAP Diversity Plus: 3C Assay (AID 2283006; active = hit-call score of the fitted dose curve at least 0.9, where 1 is the maximum; inactive = score below 0.9); conditions: primary human endothelial cells (HUVEC)
In short: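 Proliferation as total protein: sulforhodamine B (0.1%) stain of TCA-fixed subconfluent human umbilical vein endothelial cells, absorbance 560 nm, 48 h after dosing. Activity fitted in both directions against DMSO baseline.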

[12] = molecular target: human RAR-related Orphan Receptor gamma (RORg), RORC (gene 6097) (UniProt P51449); experiment: ATG_RORg_TRANS: Attagene TRANS-FACTORIAL HepG2 Assay for human RAR-related Orphan Receptor gamma (RORg) (AID 2283011)
In short: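 Activity is scored as increase in GAL4-UAS reporter mRNA over DMSO, detected by fluorescent RT-PCR and capillary electrophoresis in HepG2 cells transiently expressing a RORg-Gal4 chimera, 24 h after dosing.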

[13] = read-out: E-selectin (Homo sapiens) (UniProt P16581); experiment: BSK_3C_Eselectin: BioMAP Diversity Plus: 3C Assay for Eselectin Biomarker Activity (AID 2283015; active = hit-call score of the fitted dose curve at least 0.9, where 1 is the maximum; inactive = score below 0.9;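 also: cell surface E-selectin protein quantified by ELISA 24 h after dosing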); conditions: primary human endothelial cells (HUVEC); actives raise or lower the signal
In short: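 Human vascular endothelium from umbilical vein is exposed to test chemicals for 24 h. E-selectin levels are read by ELISA and compared with DMSO controls.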

[14] = read-out: Interleukin-1 alpha (IL1a), IL1A (gene 3552); experiment: BSK_BE3C_IL1a: BioMAP Diversity Plus: BE3C Assay for Interleukin-1 alpha (IL1a) Biomarker Activity (AID 2283016; active = hit-call score of the fitted dose curve at least 0.9, where 1 is the maximum; inactive = score below 0.9); conditions: primary human bronchial epithelial cells; actives raise or lower the signal
In short: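 IL-1a measured by ELISA after 24 h treatment of human primary bronchial epithelial cells, with gain or loss of signal fitted versus DMSO. Parallel cultures stained with SRB gauge overt cytotoxicity.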

[15] = read-out: Monocyte Chemoattractant Protein-1 (MCP1), CCL2 (gene 6347); experiment: BSK_3C_MCP1: BioMAP Diversity Plus: 3C Assay for Monocyte Chemoattractant Protein-1 (MCP1) Biomarker Activity (AID 2283017; active = hit-call score of the fitted dose curve at least 0.9, where 1 is the maximum; inactive = score below 0.9); conditions: primary human endothelial cells (HUVEC); actives raise or lower the signal
In short: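 Endothelial cells from human umbilical vein are dosed with chemical, cultured 24 h, then assayed for MCP-1 by ELISA; both increases and decreases are modelled against DMSO controls.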

[16] = read-out: Monocyte Chemoattractant Protein-1 (MCP1), CCL2 (gene 6347); experiment: BSK_4H_MCP1: BioMAP Diversity Plus: 4H Assay for Monocyte Chemoattractant Protein-1 (MCP1) Biomarker Activity (AID 2283018; active = hit-call score of the fitted dose curve at least 0.9, where 1 is the maximum; inactive = score below 0.9); conditions: primary human endothelial cells (HUVEC); actives raise or lower the signal
In short: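 ELISA of MCP-1 (CCL2) 24 h after chemical dosing of HUVEC in the BioMAP 4H system. Gain or loss versus DMSO fitted; parallel SRB staining (560 nm) tracked overt cytotoxicity.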

[17] = read-out: Human Leukocyte Antigen - DR isotype (HLADR), HLA-DRA (gene 3122); experiment: BSK_3C_HLADR: BioMAP Diversity Plus: 3C Assay for Human Leukocyte Antigen - DR isotype (HLADR) Biomarker Activity (AID 2283019; active = hit-call score of the fitted dose curve at least 0.9, where 1 is the maximum; inactive = score below 0.9;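 also: ELISA of cell-surface HLA-DR on HUVEC 24 h after dosing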); conditions: primary human endothelial cells (HUVEC); actives raise or lower the signal
In short: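 Endothelial cells from human umbilical vein are treated with test chemical; after 24 h, HLA-DR levels are measured by ELISA. Data are fitted in both directions using DMSO as the baseline.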

[18] = read-out: Interleukin-8 (IL8), CXCL8 (gene 3576); experiment: BSK_3C_IL8: BioMAP Diversity Plus: 3C Assay for Interleukin-8 (IL8) Biomarker Activity (AID 2283020; active = hit-call score of the fitted dose curve at least 0.9, where 1 is the maximum; inactive = score below 0.9); conditions: primary human endothelial cells (HUVEC); actives raise or lower the signal
In short: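 IL-8 was measured by ELISA in HUVEC cultures 24 h after chemical dosing, with gain or loss of signal fitted relative to DMSO. Parallel SRB total-protein staining tracked overt cytotoxicity.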

[19] = molecular target: human Retinoic Acid Receptor gamma (RARg), RARG (gene 5916) (UniProt P13631); experiment: ATG_RARg_TRANS: Attagene TRANS-FACTORIAL HepG2 Assay for human Retinoic Acid Receptor gamma (RARg) (AID 2283009)
In short: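 Transactivation of exogenous RARg-Gal4 fusion measured as reporter transcript induction after 24 h in transfected HepG2 cells. RNA reverse-transcribed, amplified, fluorescently labeled and resolved by capillary electrophoresis; increase relative to DMSO.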

[20] = molecular target: human RAR-related Orphan Receptor beta (RORb), RORB (gene 6096) (UniProt Q92753); experiment: ATG_RORb_TRANS: Attagene TRANS-FACTORIAL HepG2 Assay for human RAR-related Orphan Receptor beta (RORb) (AID 2283010)
In short: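 Read-out is reporter mRNA induction, quantified by RT-PCR with fluorescent capillary electrophoresis, 24 h post-dose in transiently transfected HepG2 expressing exogenous NR-Gal4 chimera. Activity fitted upward versus DMSO.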

Measured: AC50

human Thyroid Receptor alpha (THRa1), THRA (gene 7067), sequence (P10827 whole entry, looked up, the tested form may be a part): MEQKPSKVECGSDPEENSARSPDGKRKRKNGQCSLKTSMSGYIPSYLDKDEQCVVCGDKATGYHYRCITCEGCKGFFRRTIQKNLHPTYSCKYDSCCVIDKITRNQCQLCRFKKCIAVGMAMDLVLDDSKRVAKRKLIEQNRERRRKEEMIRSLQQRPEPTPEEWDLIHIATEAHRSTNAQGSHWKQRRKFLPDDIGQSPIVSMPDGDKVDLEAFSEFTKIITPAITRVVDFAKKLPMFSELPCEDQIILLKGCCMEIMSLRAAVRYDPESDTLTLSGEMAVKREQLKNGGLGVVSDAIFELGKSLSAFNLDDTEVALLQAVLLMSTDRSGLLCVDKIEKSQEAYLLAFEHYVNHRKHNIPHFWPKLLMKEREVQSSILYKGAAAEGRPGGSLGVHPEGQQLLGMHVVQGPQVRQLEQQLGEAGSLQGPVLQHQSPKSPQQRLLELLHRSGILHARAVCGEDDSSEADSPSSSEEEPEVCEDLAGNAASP
Nuclear receptor subfamily 1 group I member 2 (Homo sapiens), sequence (O75469 whole entry, looked up, the tested form may be a part): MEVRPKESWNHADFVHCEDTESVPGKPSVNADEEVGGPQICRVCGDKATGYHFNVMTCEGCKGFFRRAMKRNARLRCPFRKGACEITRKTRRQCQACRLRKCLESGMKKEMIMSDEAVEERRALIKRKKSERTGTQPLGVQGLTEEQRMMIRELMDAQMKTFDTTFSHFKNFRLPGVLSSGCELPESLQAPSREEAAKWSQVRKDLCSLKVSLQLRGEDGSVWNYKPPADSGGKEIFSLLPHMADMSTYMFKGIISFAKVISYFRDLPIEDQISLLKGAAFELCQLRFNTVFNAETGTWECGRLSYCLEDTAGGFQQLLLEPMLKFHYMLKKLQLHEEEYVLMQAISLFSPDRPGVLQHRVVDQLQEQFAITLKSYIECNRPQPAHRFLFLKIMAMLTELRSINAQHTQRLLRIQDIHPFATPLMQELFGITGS
Retinoic acid receptor RXR-alpha (Homo sapiens), sequence (P19793 whole entry, looked up, the tested form may be a part): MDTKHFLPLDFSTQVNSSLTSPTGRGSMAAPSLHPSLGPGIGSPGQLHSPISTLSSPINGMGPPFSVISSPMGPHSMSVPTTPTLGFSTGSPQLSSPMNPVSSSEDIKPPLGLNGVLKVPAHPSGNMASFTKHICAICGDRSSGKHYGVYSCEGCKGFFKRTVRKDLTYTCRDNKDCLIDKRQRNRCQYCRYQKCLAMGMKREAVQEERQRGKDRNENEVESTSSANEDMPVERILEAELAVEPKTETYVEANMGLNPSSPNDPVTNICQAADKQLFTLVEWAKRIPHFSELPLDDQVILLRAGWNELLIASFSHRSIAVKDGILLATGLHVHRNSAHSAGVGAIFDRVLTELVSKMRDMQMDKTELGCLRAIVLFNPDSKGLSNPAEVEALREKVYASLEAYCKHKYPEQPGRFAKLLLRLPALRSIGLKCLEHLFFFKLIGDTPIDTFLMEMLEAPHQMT
human Peroxisome Proliferator-activated Receptor delta (PPARd), PPARD (gene 5467), sequence (Q03181 whole entry, looked up, the tested form may be a part): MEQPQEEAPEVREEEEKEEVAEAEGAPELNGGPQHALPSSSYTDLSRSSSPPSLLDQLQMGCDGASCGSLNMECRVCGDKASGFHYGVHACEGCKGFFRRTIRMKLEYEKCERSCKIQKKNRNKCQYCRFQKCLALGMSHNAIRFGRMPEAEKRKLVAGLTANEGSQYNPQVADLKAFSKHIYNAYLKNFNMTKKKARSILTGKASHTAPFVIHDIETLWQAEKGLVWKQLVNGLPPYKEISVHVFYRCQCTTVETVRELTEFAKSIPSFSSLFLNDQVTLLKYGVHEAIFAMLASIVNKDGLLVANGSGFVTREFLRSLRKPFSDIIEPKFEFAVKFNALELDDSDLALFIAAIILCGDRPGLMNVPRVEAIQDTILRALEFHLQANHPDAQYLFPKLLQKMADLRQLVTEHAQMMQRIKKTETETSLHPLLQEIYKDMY
E-selectin (Homo sapiens), sequence (P16581 whole entry, looked up): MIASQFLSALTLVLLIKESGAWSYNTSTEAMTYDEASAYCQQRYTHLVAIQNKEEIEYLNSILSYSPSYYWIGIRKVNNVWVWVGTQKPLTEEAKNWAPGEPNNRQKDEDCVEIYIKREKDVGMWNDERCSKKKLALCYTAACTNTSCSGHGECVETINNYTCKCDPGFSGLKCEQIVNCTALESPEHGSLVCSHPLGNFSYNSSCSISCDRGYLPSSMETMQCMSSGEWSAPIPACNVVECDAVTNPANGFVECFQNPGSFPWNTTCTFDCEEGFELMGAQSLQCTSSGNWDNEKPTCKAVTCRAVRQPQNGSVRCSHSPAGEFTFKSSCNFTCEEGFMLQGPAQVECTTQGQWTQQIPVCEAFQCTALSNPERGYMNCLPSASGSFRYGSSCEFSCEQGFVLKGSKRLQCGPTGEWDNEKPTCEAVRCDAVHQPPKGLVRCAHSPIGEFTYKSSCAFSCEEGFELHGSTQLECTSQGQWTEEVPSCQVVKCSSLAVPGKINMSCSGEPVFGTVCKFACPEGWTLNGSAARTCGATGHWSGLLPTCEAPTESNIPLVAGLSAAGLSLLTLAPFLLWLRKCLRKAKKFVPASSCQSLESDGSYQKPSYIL
human Retinoic Acid Receptor beta (RARb), RARB (gene 5915), sequence (P10826 whole entry, looked up, the tested form may be a part): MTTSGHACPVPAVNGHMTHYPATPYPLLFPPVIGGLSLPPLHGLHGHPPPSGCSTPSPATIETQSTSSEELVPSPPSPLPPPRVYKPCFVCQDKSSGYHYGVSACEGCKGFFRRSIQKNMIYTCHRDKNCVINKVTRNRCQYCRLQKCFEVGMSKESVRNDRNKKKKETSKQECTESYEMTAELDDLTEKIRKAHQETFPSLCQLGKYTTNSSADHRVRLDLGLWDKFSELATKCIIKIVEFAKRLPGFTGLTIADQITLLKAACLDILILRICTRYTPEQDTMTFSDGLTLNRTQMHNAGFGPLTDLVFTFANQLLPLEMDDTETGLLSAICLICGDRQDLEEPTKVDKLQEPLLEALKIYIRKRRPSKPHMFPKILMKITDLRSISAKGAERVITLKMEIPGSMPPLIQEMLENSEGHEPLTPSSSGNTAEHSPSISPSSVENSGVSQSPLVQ
Retinoic acid receptor alpha (Homo sapiens), sequence (P10276 whole entry, looked up, the tested form may be a part): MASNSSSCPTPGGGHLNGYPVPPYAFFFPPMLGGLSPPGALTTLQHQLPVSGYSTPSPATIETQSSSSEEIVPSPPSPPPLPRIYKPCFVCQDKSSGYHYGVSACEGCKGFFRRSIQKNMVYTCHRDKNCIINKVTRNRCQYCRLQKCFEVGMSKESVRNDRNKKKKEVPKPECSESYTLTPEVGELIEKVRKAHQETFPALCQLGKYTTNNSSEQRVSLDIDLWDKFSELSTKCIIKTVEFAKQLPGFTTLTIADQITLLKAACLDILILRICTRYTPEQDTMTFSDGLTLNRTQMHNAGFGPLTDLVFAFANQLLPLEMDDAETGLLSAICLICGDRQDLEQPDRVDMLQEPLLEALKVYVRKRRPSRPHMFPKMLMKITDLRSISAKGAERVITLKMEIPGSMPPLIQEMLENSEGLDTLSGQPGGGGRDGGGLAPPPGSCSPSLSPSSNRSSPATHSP
human RAR-related Orphan Receptor gamma (RORg), RORC (gene 6097), sequence (P51449 whole entry, looked up, the tested form may be a part): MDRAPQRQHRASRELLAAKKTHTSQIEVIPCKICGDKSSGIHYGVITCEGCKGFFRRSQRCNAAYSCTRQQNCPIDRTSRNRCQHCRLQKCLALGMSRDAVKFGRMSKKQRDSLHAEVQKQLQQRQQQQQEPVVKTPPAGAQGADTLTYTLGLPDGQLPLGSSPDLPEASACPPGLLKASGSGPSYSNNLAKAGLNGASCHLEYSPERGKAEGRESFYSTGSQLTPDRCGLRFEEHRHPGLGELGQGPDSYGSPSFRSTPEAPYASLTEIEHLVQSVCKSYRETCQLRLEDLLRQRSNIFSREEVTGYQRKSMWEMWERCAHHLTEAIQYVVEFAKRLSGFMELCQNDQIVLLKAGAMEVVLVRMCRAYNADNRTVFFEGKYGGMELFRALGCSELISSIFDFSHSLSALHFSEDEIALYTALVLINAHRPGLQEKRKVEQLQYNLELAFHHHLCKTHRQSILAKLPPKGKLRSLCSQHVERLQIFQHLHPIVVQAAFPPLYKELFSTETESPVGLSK
Peroxisome proliferator-activated receptor gamma (Homo sapiens), sequence (P37231 whole entry, looked up): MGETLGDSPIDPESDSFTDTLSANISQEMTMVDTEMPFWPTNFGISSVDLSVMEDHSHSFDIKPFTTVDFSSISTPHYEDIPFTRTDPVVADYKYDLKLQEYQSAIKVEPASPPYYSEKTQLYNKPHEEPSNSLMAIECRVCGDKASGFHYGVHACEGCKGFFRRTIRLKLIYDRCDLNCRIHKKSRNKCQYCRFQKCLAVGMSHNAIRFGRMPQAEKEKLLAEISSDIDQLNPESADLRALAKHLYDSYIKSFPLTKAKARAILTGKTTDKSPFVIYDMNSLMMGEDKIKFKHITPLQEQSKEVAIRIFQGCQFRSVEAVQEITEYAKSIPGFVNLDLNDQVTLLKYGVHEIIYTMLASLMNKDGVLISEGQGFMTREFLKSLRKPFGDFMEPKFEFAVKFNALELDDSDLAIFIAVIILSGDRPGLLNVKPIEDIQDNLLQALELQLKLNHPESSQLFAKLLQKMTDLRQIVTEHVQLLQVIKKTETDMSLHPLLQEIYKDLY
human Retinoic Acid Receptor gamma (RARg), RARG (gene 5916), sequence (P13631 whole entry, looked up, the tested form may be a part): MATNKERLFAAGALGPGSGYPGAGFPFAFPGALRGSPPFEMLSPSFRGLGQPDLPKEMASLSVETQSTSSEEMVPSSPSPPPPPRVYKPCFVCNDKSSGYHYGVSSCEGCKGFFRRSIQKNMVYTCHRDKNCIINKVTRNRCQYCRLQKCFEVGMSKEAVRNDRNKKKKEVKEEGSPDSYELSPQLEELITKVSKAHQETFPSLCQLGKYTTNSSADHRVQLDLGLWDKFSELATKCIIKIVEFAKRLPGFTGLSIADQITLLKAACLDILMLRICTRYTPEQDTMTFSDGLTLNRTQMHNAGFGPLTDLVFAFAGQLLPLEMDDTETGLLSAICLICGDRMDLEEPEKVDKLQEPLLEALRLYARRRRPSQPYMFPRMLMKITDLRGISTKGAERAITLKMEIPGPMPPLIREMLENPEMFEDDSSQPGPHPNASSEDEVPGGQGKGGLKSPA

C=CCCCCCCCCC(=O)OCCCC
inactive: [1] | [2] | [4] | [5]
active: [3] 67.8 µM | [6] 104 µM

CC(=O)[C@@]1(O)CC[C@H]2[C@@H]3C[C@H](C)C4=CC(=O)C=C[C@]4(C)[C@@]3(F)[C@@H](O)C[C@@]21C
inactive: [1] | [2] | [7] | [4] | [5] | [6] | [8]

O=Nc1ccc(O)cc1
inactive: [1] | [9] | [10] | [11] | [12] | [5] | [6] | [8] | [13] | [14] | [15] | [16] | [17] | [18]

CCCCCCCCC(=O)OCC
inactive: [1] | [10] | [7] | [3] | [4] | [19] | [5] | [6] | [8]

Nc1cccc(C(F)(F)F)c1
inactive: [1] | [10] | [3] | [4] | [12]

CC(=O)CC(N)=O
inactive: [1] | [2] | [4] | [5] | [6]

O=C1c2cccc(O)c2C(=O)c2c(O)cc(CO)cc21
active: [3] 50.3 µM | [4] 5.78 µM
inactive: [1] | [10] | [7] | [19] | [5] | [8]

[Cl][Nd]([Cl])[Cl]
inactive: [1] | [2] | [4] | [12] | [6] | [8]

O=C1CCCCCCCCCCC(=O)OCCO1
inactive: [1] | [10] | [7] | [3] | [4] | [19] | [20] | [5] | [6]

c1ccc2c(c1)ccc1cc3c(ccc4ccccc43)cc12
inactive: [1] | [9] | [11] | [4] | [19] | [20] | [12] | [5] | [8] | [13] | [14] | [15] | [16] | [17] | [18]

CC(C)c1ccc2c(c1)CC[C@H]1[C@](C)(CN)CCC[C@]21C
inactive: [2]
active: [1] 6.09 µM | [3] 6.02 µM | [5] 6.76 µM

CC/C=C\CCOC(=O)CCCCC
inactive: [1] | [10] | [7] | [4] | [5]

CN(C)c1ccc(N=Nc2ccccc2C(=O)O)cc1
inactive: [2] | [5]
active: [1] 23.2 µM | [3] 27.5 µM

CCCc1ccc(OC)cc1
inactive: [1] | [10] | [3] | [4] | [20] | [12] | [6]

CC(C)C1=CC2=CC[C@@H]3[C@](C)(CCC[C@@]3(C)C(=O)O)[C@H]2CC1
active: [3] 43.9 µM | [4] 1.55 µM
inactive: [1] | [10] | [20] | [5] | [6] | [8]
